The campaign covered roughly 71,000 compounds. About 1,300 (1.8%) were called active. Where a call stands in place of a potency, no number is given. Calls follow the shape of the full dose curve. The sample as a whole holds a higher share of actives than the screen did.
What follows are compounds tested against Beta-lactamase (Escherichia coli (strain K12)) (UniProt P00811) (assay: Promiscuous and Specific Inhibitors of AmpC Beta-Lactamase (assay without detergent)). Conditions: AmpC nitrocefin hydrolysis, absorbance 480 nm, no detergent; series mostly up to 28.7 µM.
Sequence of Beta-lactamase (Escherichia coli (strain K12)) (P00811 whole entry, looked up): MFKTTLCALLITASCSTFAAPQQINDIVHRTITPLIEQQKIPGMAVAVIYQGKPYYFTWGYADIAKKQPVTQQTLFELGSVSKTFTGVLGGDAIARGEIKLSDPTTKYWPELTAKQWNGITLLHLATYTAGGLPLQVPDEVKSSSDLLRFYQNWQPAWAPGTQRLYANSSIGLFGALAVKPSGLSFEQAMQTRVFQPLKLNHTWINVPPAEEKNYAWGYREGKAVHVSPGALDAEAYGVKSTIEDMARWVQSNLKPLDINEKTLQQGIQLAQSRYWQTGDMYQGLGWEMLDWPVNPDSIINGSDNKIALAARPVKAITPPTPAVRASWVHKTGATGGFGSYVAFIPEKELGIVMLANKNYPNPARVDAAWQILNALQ
Protocol: NIH Molecular Libraries Screening Centers Network [MLSCN]
NIH Chemical Genomics Center [NCGC]
PI Name: Shoichet, Brian K.
This aggregation profiling approach exploits the sensitivity of aggregate formation to detergent. Inhibition of b-lactamase is measured in the presence and absence of 0.01% Triton X-100. See Pubchem assay "Promiscuous and Specific Inhibitors of AmpC Beta-Lactamase (assay with detergent)" for related screen. Compounds that inhibit only in the absence of detergent are considered likely promiscuous aggregators.
A screen of 1,030 compounds was performed in Brian Shoichet's lab in 96-well format. AmpC activity was measured by following the absorbance at 480 nm. Nitrocefin is a chromogenic substrate: while nitrocefin is yellow (lmax 390 nm), the product of its hydrolysis is red (lmax 486 nm, 17,000 M-1). AmpC beta lactamase was provided by Brian Shoichet and Brian Feng, UCSF.
NCGC Assay Protocol Summary:
20 mM phosphate buffer, pH 7.0
Triton X-100: No Detergent screen: 0.0001%, Detergent screen: 0.01%.
Buffer in columns 3 and 4 as negative control (no enzyme).
5.3 nM AmpC in columns 1, 2, 5-48. Titration of UCSF compound 9 control (from 10 mM, then 1:2) pin-transferred to column 2. Column 1 is neutral (100% activity).
Six uL of reagents were dispensed to 1536-well Greiner black clear bottom plates. Compounds and controls (23 nL) were transferred via Kalypsys PinTool. The plates were incubated for 15 min at room temperature, and then 2 uL of 800 uM solution of nitrocefin was added to start the reaction. The plates were immediately transferred to and read every 20 seconds for 4 min on ViewLux (Perkin-Elmer) High-throughput CCD imager using 480 nm absorbance protocol. During dispense, reagent bottles were kept submerged into 4 deg C water bath.
Keywords: NIH Roadmap, MLSCN, MLI, MLSMR, qHTS, NCGC, AmpC Beta-Lactamase, Aggregation.
Potency is read from the fitted curve at half-maximal effect.

| Compound | Potency |
| --- | --- |
| CCn1c(=N)c(S(=O)(=O)c2ccc(F)cc2)cc2c(=O)n3ccccc3nc21 | inactive |
| O=C(COC(=O)c1ccc(Oc2ccccc2)cc1)Nc1nnc(-c2ccccc2)o1 | 15.8 µM (active) |
| C[N+]1(C)C2CC(OC(=O)C(CO)c3ccccc3)CC1[C@@H]1O[C@H]21 (some centres not stated) | inactive |
| COc1cccc(NC(=O)CN(C)S(=O)(=O)c2ccc(C)cc2)c1 | inactive |
| CC(C)(C)NC(=O)NC(=O)COC(=O)Cn1c(C(F)(F)F)nc2ccccc21 | inactive |
| C=C(C)Cn1c(SCC(=O)NCc2ccco2)nc2sc3c(c2c1=O)CCC3 | inactive |
| O=C(NCCN1C(=O)C2C3C=CC(C3)C2C1=O)Nc1ccccn1 (configuration not stated) | 3.98 µM [single pt active] (active) |
| COc1cc(C[C@H](C)N)c(OC)cc1I | inactive |
| CCOc1ccc(CCNC(=O)C2CCN(c3ccc(N4CCOCC4)nn3)CC2)cc1OCC | inactive |
| O=C(CCCn1c(SCC(=O)c2ccc(F)cc2)nc2ccccc2c1=O)NCc1ccco1 | inactive |
| CCN(CC)C(=O)CSc1nnc(-c2cccc(OC)c2)o1 | inactive |
| COc1ccc(C(=O)N(Cc2ccc(N(C)C)cc2)C2CCS(=O)(=O)C2)cc1 (configuration not stated) | inactive |
| CCOc1ccc(Cn2nnc(C(=O)Nc3ccc(OC)cc3OC)c2N)cc1 | inactive |
| CCOC(=O)CSc1nc2c(sc(=S)n2CCc2ccccc2)c(=O)n1Cc1ccco1 | inactive |
| N#Cc1ccccc1-n1c(N)c(C(=O)N2CCCC2)sc1=S | inactive |
| Clc1ccc(C2CC(c3cccs3)n3ncnc3N2)cc1Cl (configuration not stated) | inactive |
| CC1=CC(C)(C)N(C(=O)CSc2nccn2C)c2cc(C)ccc21 | inactive |
| CC(CNC(=O)c1ccc(Br)o1)NC(=O)c1ccc(Br)o1 (configuration not stated) | inactive |
| COc1ccc2c(c1)OC(O)(C(F)(F)C(F)F)CC2=O (configuration not stated) | inactive |
| O=C(NC1CCCCC1)n1c(=O)oc2cc(S(=O)(=O)N3CCCCC3)ccc21 | inactive |
| COc1ccccc1N1CCN(c2nc3ccccc3n3nnnc23)CC1 | inactive |
| Oc1c(Cl)cc(Cl)c(Cl)c1Cc1c(O)c(Cl)cc(Cl)c1Cl | 5.01 µM (active) |
| COc1cc(C2C(C(=O)Nc3ccccc3OC)=C(C)Nc3ncnn32)ccc1O (configuration not stated) | 3.98 µM [single pt active] (active) |

| Compound | Potency |
| --- | --- |
| CCOC(=O)Cc1csc(NC(=O)CSc2nc(C)cc(=O)[nH]2)n1 | inactive |
| Cn1c(=O)oc2cc(S(=O)(=O)N3CCC(C(=O)Nc4ccc(OC(F)(F)F)cc4)CC3)ccc21 | inactive |
| COc1cc2ccccc2cc1C(=O)Nc1ccc(S(=O)(=O)Nc2cc(C)on2)cc1 | inactive |
| Cc1ccccc1CSc1nnc(Cn2c(=O)sc3ccccc32)n1C | inactive |
| Cc1ccc(CNC(=O)CCCNC(=O)c2ccc(Cl)cc2)n1C | inactive |
| CCOC(=O)N1CCC(Nc2c(NCCCN3CCN(c4ccc(OC)cc4)CC3)c(=O)c2=O)CC1 | inactive |
| O=C(Cc1ccccc1)n1nc(-c2ccccc2)nc1NCc1ccco1 | 3.98 µM [single pt active] (active) |
| CS(=O)(=O)N(CC(=O)N1CCN(Cc2ccc3c(c2)OCO3)CC1)c1ccc2c(c1)OCO2 | inactive |
| COc1ccc(-c2nc(CS(=O)CC(=O)N3CCc4ccccc4C3)c(C)o2)cc1 (configuration not stated) | inactive |
| O=C(Oc1cccnc1)c1cc2ccccc2oc1=O | 12.6 µM (active) |
| CC1(C)CC(CCC(=O)Nc2ccccc2Cl)C(=O)O1 (configuration not stated) | inactive |
| COc1ncnc2c1N=C1CC(C)(C)CC(N)=C1S2 | inactive |
| COc1ccc(C)cc1S(=O)(=O)NC1CCCCC1 | inactive |
| Cc1ccc(-c2nc(CS(=O)CC(=O)NC3CCCC3)c(C)o2)cc1 (configuration not stated) | 3.98 µM [single pt active] (active) |
| CC(=O)Oc1ccc2c(C)c(CC(C)O)c(=O)oc2c1 (configuration not stated) | inactive |
| O=C(Nc1nc2ccc(S(=O)(=O)N3CCCC3)cc2s1)C1CCCO1 (configuration not stated) | inactive |
| CCOC(=O)Cc1csc(NC(=O)C(C)(C)C)n1 | inactive |
| Cc1nc2ccc(S(=O)(=O)NC(C(=O)N3CCCCCC3)C(C)C)cc2s1 (configuration not stated) | 3.98 µM [single pt active] (active) |
| NC(=O)c1ccc(OC[C@H](O)CN2CC=C(c3ccc(F)cc3)CC2)cc1 | inactive |
| CC(=O)Nc1cc2ccc(OC(C)=O)cc2oc1=O | 3.98 µM [single pt active] (active) |
| c1ccc(Nc2nc(-c3ccncc3)cs2)nc1 | inactive |
| COC(=O)[C@H](C)NC(=O)Nc1ccc(OC(F)(F)F)cc1 | inactive |
| CCOc1ccc(N(CC(=O)OC)S(=O)(=O)c2c(C)noc2C)cc1 | inactive |

| Compound | Potency |
| --- | --- |
| Cc1noc(C)c1C(=O)NC(C)c1ccc2c(c1)OCO2 (configuration not stated) | inactive |
| CCOC(=O)Cn1c(N)c(C(=O)OC)sc1=S | inactive |
| CNC(=O)Nc1cc(C(C)(C)C)no1 | inactive |
| CCOC(=O)N1CCC(NC(=O)Cc2cn(C)c3ccccc23)CC1 | inactive |
| Cc1ccc(C)c(N2CCN(C(=O)CCCCn3c(=O)[nH]c4ccccc4c3=O)CC2)c1 | inactive |
| Cn1c(C(=O)NCCc2ccsc2)cc2c(=O)n(C)c3ccccc3c21 | inactive |
| CCOC(=O)CSC1=C(C#N)C(c2ccco2)C(C(=O)OCc2ccccc2)=C(C)N1 (configuration not stated) | inactive |
| CCOC(=O)N1CCC(NC(=O)CCc2cn(C)c3ccccc23)CC1 | inactive |
| COc1ccc(CCn2nnnc2C(c2ccccc2)N2CCN(C)CC2)cc1OC (configuration not stated) | inactive |
| O=C(COc1ccc2oc3c(c2c1)CCCC3)Nc1ccccn1 | inactive |
| CCn1c(=O)cc(OCC(=O)NCCCN2CCN(c3cccc(Cl)c3)CC2)c2ccccc21 | inactive |
| Cc1nc2ccc(S(=O)(=O)NCC(=O)O)cc2s1 | inactive |
| CCN1CCN(Cc2c(O)ccc3c(=O)c(-c4ccc(OC)c(OC)c4)c(C(F)(F)F)oc23)CC1 | inactive |
| Cc1ccc(OCc2nc(C#N)c(N3CCCC3)o2)cc1 | inactive |
| CC(C)C[C@@H](CC(=O)N[C@@H](CCC(=O)O)CC(=O)O)NC(=O)[C@@H]1CCCC[C@H]1NC(=O)C[C@@H](NC(=O)C[C@H](Cc1c[nH]c2ccccc12)NC(=O)[C@@H]1CCCC[C@H]1N)C(C)C | inactive |
| O=C(C1=C(O)C(=O)N(c2ncccn2)C1c1cccs1)c1ccco1 (configuration not stated) | inactive |
| COc1cccc(-c2nnc(NC(=O)c3ccc(S(=O)(=O)N(CC(C)C)CC(C)C)cc3)o2)c1 | 7.94 µM (active) |
| CC1=C(C(=O)OCc2ccccc2)C(c2ccco2)n2ncnc2N1 (configuration not stated) | 3.98 µM [single pt active] (active) |
| COc1ccc(-c2nc(CS(=O)CC(=O)NCc3cccnc3)c(C)o2)cc1OC (configuration not stated) | 3.98 µM [single pt active] (active) |
| Cc1nc(C)c(C(=O)Nc2cccc(C)c2C)o1 | 3.98 µM [single pt active] (active) |
| O=C(CCn1c(=O)[nH]c2ccccc2c1=O)NCCCN1CCN(c2cccc(Cl)c2)CC1 | inactive |

— PubChem BioAssay AID585 (National Center for Advancing Translational Sciences (NCATS), 2007)
